Laboratory results reported in PubChem BioAssay (NCI).
This is part of a sample that, as a whole, favours compounds with a hit. Of some 83,000 tested, about 20% had one in any assay.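 Testing used 96-well plates and a 48-hour single-concentration exposure. Example: -40 means 40% of the starting cells died.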 Active and inactive are the calls of the source. Rule for the calls: active = growth percent below 10; inactive = the rest.

system: HS 578T breast; experiment: NCI-60 one-dose screen, 48 h (100 = growth as untreated, 0 = no growth, -100 = all killed); conditions: 10 µM

| SMILES | growth |
| --- | --- |
| O=C(NO)c1ccc(-c2nc3ccc4[nH]ncc4c3c3c2CCCC3)cc1 | -29.8% (active) |
| O=C(CNc1nc(-c2ccccc2)cs1)Nc1ccc(Cl)cc1 | -3.04% (active) |
| COc1cc2c3c(n(CCCN4CCOCC4)c(=O)c2cc1OC)-c1nc2c(cc1C3=O)OCO2 | 71.6% (inactive) |
| Cc1ccc(/C=C/C(=O)c2ccc(NC(=O)CSc3nnc(-c4c[nH]c5ccccc45)n3-c3ccccc3)cc2)c(C)c1 | 67.8% (inactive) |
| O=C(CN1CCN(c2ncnc3c2cnn3-c2ccccc2)CC1)Nc1nncs1 | 3.92% (active) |
| CC(=O)Oc1ccccc1C(=O)Oc1ccc(C(=O)/C=C/c2ccncc2)cc1 | 32.8% (inactive) |
| O=C(NC(=S)N1CCN(c2ncnc3c2cnn3-c2ccccc2)CC1)c1ccc(Cl)cc1 | 32.7% (inactive) |
| C/C(=N\N=C\c1ccc(N(C)C)cc1)c1ccc2c(c1)Nc1ccccc1S2 | 18.7% (inactive) |
| COC(=O)C[C@](O)(CCCC(C)(C)O)C(=O)O[C@H]1C(OC)=C[C@@]23CCC(=O)N2CCc2cc4c(cc2[C@@H]13)OCO4 | 87.9% (inactive) |
| CN1CCN(Cc2ccc(NC(=O)c3cncc(C#Cc4cnc5ccc(N[C@H]6CCOC6)nn45)c3)cc2C(F)(F)F)CC1 | -42.7% (active) |
| CCOc1ccc(/C=N/NC(=O)Cn2nc(Cc3ccc([N+](=O)[O-])cc3)c3onc(C)c3c2=O)cc1 | -7.55% (active) |
| CN1CCN(c2ccc(C(=O)/C=C/c3ccc(OC(F)F)cc3)cc2)CC1 | 63.8% (inactive) |
| COc1ccc(C2N(c3ccc(Br)cc3)N=C(C(C)=O)N2[C@H]2[C@H](OC(C)=O)O[C@H](COC(C)=O)[C@@H](OC(C)=O)[C@@H]2OC(C)=O)cc1 (some centres undefined) | 63.3% (inactive) |
| CCOC(=O)C1=C(N)N(c2ccccc2)C2=C(C(=O)CC(C)(C)C2)C1c1ccc(Cl)cc1 (centres undefined) | 71.9% (inactive) |
| CCCn1c(=O)c2[nH]c(-c3ccc(OCc4nc5ccc(F)cc5[nH]4)cc3)nc2n(CCC)c1=O | 0.819% (active) |
| Cc1ccc(/C(CSc2nnc(-c3c[nH]c4ccccc34)n2-c2ccccc2)=N/O)cc1 | -53.5% (active) |
| CN1CCN(c2ccc(C(=O)/C=C/c3cc(C(F)(F)F)ccc3Cl)cc2)CC1 | 3.68% (active) |

| SMILES | growth |
| --- | --- |
| COc1ccc(C(=O)Nc2sc3c(c2C#N)CCC(=O)C3)cc1C(F)(F)F | -11.7% (active) |
| Cc1ccc(/C=C/C(=O)c2ccc(NC(=O)CSc3nnc(-c4c[nH]c5ccccc45)n3-c3ccccc3)cc2)cc1 | 83.8% (inactive) |
| COc1ccc(Nc2nc(N)n(Cc3cccc(Br)c3)n2)cc1 | -12.3% (active) |
| O=C1CCC(N2Cc3cc(NC(=O)COc4ccccc4)ccc3C2=O)C(=O)N1 (centres undefined) | 36.3% (inactive) |
| O=C(/C=C/Nc1ccccc1)c1ccc2c(c1)Nc1ccccc1S2 | 63% (inactive) |
| COc1cc2c(c(OC)c1OC)C(=O)CC(c1cccc(NC(=O)c3cccc(N)c3)c1)O2 (centres undefined) | 90.3% (inactive) |
| Cc1noc2c(Cc3ccc([N+](=O)[O-])cc3)nn(CC(=O)N/N=C/c3ccc(Br)cc3)c(=O)c12 | 41.5% (inactive) |
| COc1ccc(-c2nc(Nc3ccccc3S(N)(=O)=O)c3ccccc3n2)cc1 | 42.8% (inactive) |
| COc1cc(/C=C/C(=O)c2ccc(NC(=O)CSc3nnc(-c4c[nH]c5ccccc45)n3-c3ccccc3)cc2)cc(OC)c1OC | 93.2% (inactive) |
| O=C(CSc1nnc(-c2ccc3nc(-c4ccc(Cl)cc4)[nH]c3c2)o1)Nc1ccc(Br)cc1 | -16.5% (active) |
| Cc1ccn2c(C(=O)c3ccccc3)cc(-c3cc(-c4ccc(N(C)C)cc4)c(C#N)c(N)n3)c2c1 | 33.2% (inactive) |
| O=C1c2ccccc2C(=O)c2c1c(C(=O)c1ccc(Cl)cc1)n1c2ccc2c3ccccc3ccc21 | 93.2% (inactive) |
| Cn1c(O)c(N=Nc2nc(-c3cc4ccccc4oc3=O)cs2)c2cc(Br)ccc21 | 17.5% (inactive) |
| Cn1cc(-c2cc(N)n3nc(-c4c[nH]c5ccc(Br)cc45)cc3n2)c2cccnc21 | -38.8% (active) |
| COc1ccc2c3nc4cc(C)c(C)cc4nc3n(CCN(C)C)c2c1 | 49.1% (inactive) |
| O=C(CSc1nnc(-c2c[nH]c3ccccc23)n1-c1ccccc1)c1ccc(Br)cc1 | 52.3% (inactive) |
| OCc1[nH]nc2cc(Nc3ncc4ccc(Br)c(OC5CCC(O)CC5)c4n3)ccc12 (centres undefined) | -28.5% (active) |
